# About 79,000 compounds went through this panel and 15% of them were active in at least one assay; those are over-represented in the sample as a whole. Active and inactive are the calls of the source. Cut-off read from the data, not from the text of the source: active = growth inhibition above about 70%; inactive = the rest.
# Assay: NCI Yeast Anticancer Drug Screen. Data for the rad14 strain (AID 159);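 note: 0% = growth of vehicle-treated control cultures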
# Settings: S. cerevisiae rad14 strain growth inhibition; at 100.0 µM; stronger effect = higher value
# Method in brief: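 Inhibition of growth is reported for a repair-deficient yeast mutant following compound treatment, calculated relative to cultures that received vehicle.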
row,Compound,growth inhibition
1,CC(CN(C)C)C(=O)/C=C/c1ccc(Cl)c(Cl)c1 (stereo unspecified),96% (active)
2,CCCCCCNCCCNc1c2cc(OC)ccc2nc2cccc([N+](=O)[O-])c12,99% (active)
3,NC(=S)N1N=C2c3ccccc3CC[C@H]2[C@@H]1c1ccc(Cl)cc1,82% (active)
4,C/C(=N/NC(=S)Nc1ccccc1C)c1ccccn1,-6% (inactive)
5,O=C1/C(=C/c2ccc(Cl)c(Cl)c2)CNC/C1=C\c1ccc(Cl)c(Cl)c1,92% (active)
6,CC(C)OP(=O)(OC(C)C)C(=NCCO)NNc1ccc([N+](=O)[O-])cc1,42% (inactive)
7,N#CCC(=O)N/N=C(\c1ccccc1)C(c1ccccc1)C1(O)C(=O)Nc2c(Cl)ccc(Cl)c21 (stereo unspecified),39% (inactive)
8,CC(C)(CN1CCCCC1)C(=O)CC(SCCS(=O)(=O)O)c1ccccc1 (stereo unspecified),39% (inactive)
9,COC1=CCC23C(=O)C=CC(=O)C2(C1)C(=O)c1ccccc1C3=O (stereo unspecified),92% (active)
10,CCCCN(CCCC)c1ccc(N=Nc2ccc(S(=O)(=O)O)cc2)cc1,97% (active)
11,c1ccc2nc3c(nc2c1)sc1ccccc13,35% (inactive)
12,O=C1c2ccccc2-c2ccc(N=Cc3ccccc3)cc21,45% (inactive)
13,CNC(=S)N/N=C(/C)CCC/C(C)=N/NC(=S)NC,52% (inactive)
14,Nc1ccc(/C=C/c2ccc3cccnc3c2)cc1,28% (inactive)
15,COc1ccc2c3c1OC(C)C31CC(=O)CCC1CC2 (stereo unspecified),7% (inactive)
16,CCOC(=O)Nc1ccc(C)c(NC(=O)OCC)c1,21% (inactive)
17,CCN(CC)CCNc1ccc2nc(C)n3c4ccc(OC)cc4c(=O)c1c23,48% (inactive)
18,C[N+](C)([O-])CCCNc1c2ccccc2nc2cccc([N+](=O)[O-])c12,96% (active)

row,Compound,growth inhibition
1,O=C(c1cc(=O)c2ccc(O)cc2o1)c1ccc(Cl)cc1Cl,91% (active)
2,CCCNC(=O)OCc1c(COC(=O)NCCC)c(-c2ccc(Cl)c(Cl)c2)n2c1CCC2,73% (active)
3,O=C(Cc1ccccc1)NN1C(=O)C(Cl)C1c1cc(Br)cc(Br)c1O (stereo unspecified),92% (active)
4,CCOC(=O)C(Cc1c2ccccc2cc2ccccc12)(NC(C)=O)C(=O)OCC,-1% (inactive)
5,O=[N+]([O-])/C=C/c1cc2ccc3ccccc3c2[nH]1,91% (active)
6,Fc1ccc(Nc2ccc3ccccc3c2)cc1,97% (active)
7,O=S1(=O)CCC2=CC(C(F)(F)F)=CC(C(F)(F)F)=CN21,98% (active)
8,O=C(Cc1ccccc1)NNc1nc(NNC(=O)c2ccncc2)nc(Nc2ccc([N+](=O)[O-])cc2)n1,11% (inactive)
9,CCCCS/C(=C(/C#N)C(N)=O)c1cc2c([nH]1)CCCC2,62% (inactive)
10,O=C(O)c1ccccc1C(=O)OC1CCc2ccccc2C1 (stereo unspecified),52% (inactive)
11,CCOC(=O)/C(=C\c1cccc(C)c1)C(C)=O,99% (active)
12,NC(=S)N/N=C1\c2ccccc2CCC1CCC1(O)CCc2ccccc2C1=O (stereo unspecified),86% (active)
13,Cc1cccc2c(Cl)c3cccc(C)c3nc12,12% (inactive)
14,CC(C)OC(=O)NNc1c(Cl)cc(Cl)cc1Cl,7% (inactive)
15,Nc1ccc2c(c1)C(=O)c1c(F)cccc1-2,78% (active)
16,N#CSCC1COc2ccccc2O1 (stereo unspecified),98% (active)
17,Cc1ccc(S(=O)(=O)NC(=O)C2C(=O)CC3(CCCCC3)CC2=O)cc1,86% (active)
18,CC1=NN(C(=O)c2ccccc2O)C(=O)/C1=C/c1ccco1,96% (active)

# Assay: NCI Yeast Anticancer Drug Screen. Data for the sgs1 mgt1 strain (AID 161);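 note: 0% = growth of cultures given vehicle only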
# Settings: S. cerevisiae sgs1 mgt1 strain, at 5.0 µM (retest, dose inferred, filed as 0.5), stronger effect = higher value
# Method in brief: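 Growth of a repair-deficient yeast mutant was monitored after compound treatment and expressed as inhibition relative to vehicle-treated cultures.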
row,Compound,growth inhibition
1,CC(CN(C)C)C(=O)/C=C/c1ccc(Cl)c(Cl)c1 (stereo unspecified),-4% (inactive)
2,CCCCCCNCCCNc1c2cc(OC)ccc2nc2cccc([N+](=O)[O-])c12,88% (active)
3,NC(=S)N1N=C2c3ccccc3CC[C@H]2[C@@H]1c1ccc(Cl)cc1,-15% (inactive)
4,C/C(=N/NC(=S)Nc1ccccc1C)c1ccccn1,-35% (inactive)
5,O=C1/C(=C/c2ccc(Cl)c(Cl)c2)CNC/C1=C\c1ccc(Cl)c(Cl)c1,27% (inactive)
6,CC(C)OP(=O)(OC(C)C)C(=NCCO)NNc1ccc([N+](=O)[O-])cc1,1% (inactive)
7,N#CCC(=O)N/N=C(\c1ccccc1)C(c1ccccc1)C1(O)C(=O)Nc2c(Cl)ccc(Cl)c21 (stereo unspecified),4% (inactive)
8,CC(C)(CN1CCCCC1)C(=O)CC(SCCS(=O)(=O)O)c1ccccc1 (stereo unspecified),17% (inactive)
9,COC1=CCC23C(=O)C=CC(=O)C2(C1)C(=O)c1ccccc1C3=O (stereo unspecified),-2% (inactive)
10,CCCCN(CCCC)c1ccc(N=Nc2ccc(S(=O)(=O)O)cc2)cc1,-48% (inactive)
11,c1ccc2nc3c(nc2c1)sc1ccccc13,-52% (inactive)
12,O=C1c2ccccc2-c2ccc(N=Cc3ccccc3)cc21,5% (inactive)
13,CNC(=S)N/N=C(/C)CCC/C(C)=N/NC(=S)NC,48% (inactive)
14,Nc1ccc(/C=C/c2ccc3cccnc3c2)cc1,3% (inactive)
15,COc1ccc2c3c1OC(C)C31CC(=O)CCC1CC2 (stereo unspecified),14% (inactive)
16,CCOC(=O)Nc1ccc(C)c(NC(=O)OCC)c1,11% (inactive)
17,CCN(CC)CCNc1ccc2nc(C)n3c4ccc(OC)cc4c(=O)c1c23,13% (inactive)
18,C[N+](C)([O-])CCCNc1c2ccccc2nc2cccc([N+](=O)[O-])c12,41% (inactive)

row,Compound,growth inhibition
1,O=C(c1cc(=O)c2ccc(O)cc2o1)c1ccc(Cl)cc1Cl,3% (inactive)
2,CCCNC(=O)OCc1c(COC(=O)NCCC)c(-c2ccc(Cl)c(Cl)c2)n2c1CCC2,30% (inactive)
3,O=C(Cc1ccccc1)NN1C(=O)C(Cl)C1c1cc(Br)cc(Br)c1O (stereo unspecified),61% (inactive)
4,CCOC(=O)C(Cc1c2ccccc2cc2ccccc12)(NC(C)=O)C(=O)OCC,-7% (inactive)
5,O=[N+]([O-])/C=C/c1cc2ccc3ccccc3c2[nH]1,88% (active)
6,Fc1ccc(Nc2ccc3ccccc3c2)cc1,-4% (inactive)
7,O=S1(=O)CCC2=CC(C(F)(F)F)=CC(C(F)(F)F)=CN21,59% (inactive)
8,O=C(Cc1ccccc1)NNc1nc(NNC(=O)c2ccncc2)nc(Nc2ccc([N+](=O)[O-])cc2)n1,0% (inactive)
9,CCCCS/C(=C(/C#N)C(N)=O)c1cc2c([nH]1)CCCC2,9% (inactive)
10,O=C(O)c1ccccc1C(=O)OC1CCc2ccccc2C1 (stereo unspecified),1% (inactive)
11,NC(=S)N/N=C1\c2ccccc2CCC1CCC1(O)CCc2ccccc2C1=O (stereo unspecified),10% (inactive)
12,Cc1cccc2c(Cl)c3cccc(C)c3nc12,-6% (inactive)
13,CC(C)OC(=O)NNc1c(Cl)cc(Cl)cc1Cl,4% (inactive)
14,Nc1ccc2c(c1)C(=O)c1c(F)cccc1-2,-70% (inactive)
15,N#CSCC1COc2ccccc2O1 (stereo unspecified),-25% (inactive)
16,Cc1ccc(S(=O)(=O)NC(=O)C2C(=O)CC3(CCCCC3)CC2=O)cc1,11% (inactive)
17,CC1=NN(C(=O)c2ccccc2O)C(=O)/C1=C/c1ccco1,2% (inactive)
